# GLP-1R inv ag – inverse agonists of human GLP-1 receptor. P43220. HEK293 GLP-1R CRE-luciferase, luminescence, 24 h; GLP-1R form is constitutively active. Potency, µM (doses to about 38.3 µM), for the others: at the highest dose activity change, negative = inhibition, actives largely listed as inhibitors. actives 1.6% (n = 410,000); also: % is scaled to controls: 0 for no effect and ±100 for the full control effect; nearly all actives have a fitted effect of over 55% in size
#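 GLP-1R inverse agonism mode: basal reporter luminescence in engineered HEK293 cells measured after one day of compound exposure at 37 deg C, with a 12 min room-temperature detection step.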
# HEK293 tox – cytotoxicity counter-screen for GLP-1 receptor inverse agonists; actives 0.13% (n = 410,000); HEK293 cAMP-luciferase reporter cells, luminescence, 24 h; Potency, µM (top dose mostly 38.3 µM), inactives show at the highest dose activity change, negative = inhibition, most hits filed as inhibitors;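 also: loss of luciferase light is scored as toxicity; % is scaled to controls: 0 for no effect and ±100 for the full control effect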
#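 Seeding density was 200 cells/uL; after overnight-length (12 h) culture, 23 nL compounds went on for 24 h at 37 °C. Readout used a luciferase detection reagent, luminescence taken after 12 min at room temperature.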
# GLP1R ag – GLP-1 receptor (human) agonism | Potency, µM (highest dose often 45.6 µM), for the others: top-dose activation, actives largely listed as activators | actives 0.007% (n = 380,000) | P43220 | HEK293 GLP-1R CRE-luciferase, luminescence, 4-6 h; cells express a hypersensitive GLP-1R form; also: % of control where 0% means no effect
# RGS4 inhibitor – inhibitors of human regulator of G protein signaling 4; P49798; Transcreener GDP fluorescence polarization, RGS4-accelerated GTP hydrolysis; Potency, µM (titrated, usually from 114 µM), without a hit: at the top dose activity change, negative = inhibition, actives largely listed as inhibitors; actives 0.039% (n = 390,000); also: % is scaled to controls: 0 for no effect and ±100 for the full control effect; nearly all actives have a fitted effect of over 75% in size
#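 MLSMR compounds (23 nl, pin-transferred) preincubated 10 min at room temperature with a 500nM (2x) first reagent, then RGS4 at 900nM (2x) plus Transcreener GDP mix added; fluorescence polarization (620/688 nm) read before and after 90 min at 30 °C.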
# KAT2A inh – inhibitors of human GCN5L2 histone acetyltransferase | Q92830 | GCN5L2 HAT assay, ThioGlo1 CoA-SH fluorescence | Potency, µM (doses to about 58.9 µM), for inactives: top-dose activity change, negative = inhibition, most hits filed as inhibitors | actives 0.21% (n = 390,000); also: % is scaled to controls: 0 for no effect and ±100 for the full control effect
# Target sequence (Q92830 whole entry, looked up): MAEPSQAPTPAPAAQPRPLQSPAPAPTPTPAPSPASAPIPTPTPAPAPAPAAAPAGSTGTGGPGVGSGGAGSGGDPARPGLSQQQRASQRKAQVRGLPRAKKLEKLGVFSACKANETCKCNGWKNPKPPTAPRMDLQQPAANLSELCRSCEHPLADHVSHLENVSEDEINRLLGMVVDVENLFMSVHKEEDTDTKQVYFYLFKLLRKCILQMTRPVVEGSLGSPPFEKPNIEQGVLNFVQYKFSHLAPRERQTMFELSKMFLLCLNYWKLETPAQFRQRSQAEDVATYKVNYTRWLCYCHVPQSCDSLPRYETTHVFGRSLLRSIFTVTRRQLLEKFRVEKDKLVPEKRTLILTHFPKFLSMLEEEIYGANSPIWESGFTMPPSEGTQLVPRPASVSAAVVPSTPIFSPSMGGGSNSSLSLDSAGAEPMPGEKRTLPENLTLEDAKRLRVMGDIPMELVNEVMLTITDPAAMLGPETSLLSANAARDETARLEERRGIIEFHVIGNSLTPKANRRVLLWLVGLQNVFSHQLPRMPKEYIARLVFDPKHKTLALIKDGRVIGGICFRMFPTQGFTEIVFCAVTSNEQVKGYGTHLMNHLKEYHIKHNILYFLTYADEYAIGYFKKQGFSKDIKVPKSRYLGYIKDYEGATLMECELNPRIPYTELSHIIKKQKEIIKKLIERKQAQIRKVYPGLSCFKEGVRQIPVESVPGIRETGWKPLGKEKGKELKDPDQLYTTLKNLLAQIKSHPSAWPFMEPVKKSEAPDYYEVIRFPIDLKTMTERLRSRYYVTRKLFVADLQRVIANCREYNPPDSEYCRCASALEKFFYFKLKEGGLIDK
#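 GCN5L2 (20nM final) in 50mM HEPES, 0.1mM EDTA pH 7.5, 0.01% Tween-20 was preincubated 15 min at room temperature with compound, then given ThioGlo1 (50uM), H3(1-25) peptide (75uM) and acetyl-CoA (70uM); CoA-thiol fluorescence (Ex340/Em540) was read at 0 and 20 min.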
# PTHR1 agonist – PTHR1 (human) receptor agonism. Potency, µM (titrated, usually from 115 µM), for the others: at the top dose activation, usual class: activators. actives 0.075% (n = 410,000). HEK293 GP2 PTHR1 cells, GloSensor cAMP luminescence, 1 h. Q03431; also: nearly all actives have a fitted effect of over 55% in size
#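 HEK-293-derived GP2 cells expressing PTHR1 and a GloSensor cAMP reporter, 3,000/well, plated overnight, given luciferin plus IBMX (each 0.5 mM as added) for 1 h at 37 °C, then compound for 1 h at 37 °C. Luminescence was read after 15 min at room temperature.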
# * marks the source's active call; other numbers are inactive results; i = inactive; u = inconclusive; x = no result shown; [ ] = another dose, or the depositor's remark. Compounds with a hit are over-represented: about 1.8% of the library has one in this group of screens. Calls follow the shape of the dose curve; as a rule, active = well fitted curve in the direction sought with a large enough effect; inconclusive = small, poorly fitted or top-dose-only effect, or another doubt; inactive = no such curve, though single readings can be large; an effect the other way counts as inactive or inconclusive. Potency is read from the fitted curve at half-maximal effect.
SMILES,GLP-1R inv ag,HEK293 tox,GLP1R ag,RGS4 inhibitor,KAT2A inh,PTHR1 agonist
Cc1cc(C)c(S(C)(=O)=O)c(Oc2ccc(C(C)(C)C)cc2)n1,11.2µM*,9.3%,4.3%,-13.3%,-1.5%,-28.4%
CN(C)S(=O)(=O)c1cccc(NC(=S)NC(=O)C2CCCCC2)c1,u,-0.9%,2.2%,-22.3%,2.0%,-18.9%
COc1ccccc1C(=O)Nc1ccnn1C1CCN(Cc2cn(C)c3ccccc23)CC1,11.2µM*,-28.3%,2.9%,-0.7%,-5.9%,i
CCOP(=O)(OCC)C(Nc1ccccc1)c1ccc2c(c1)OCO2 (stereo not given),u,-13.2%,-2.8%,1.3%,-4.8%,i
COc1cc(/C=C2/C(=O)NN(c3cccc(Cl)c3)C2=O)cc(OC)c1O,2.82µM*,-10.9%,-1.4%,-50.3%,-7.7%,-50.4%
O=C(CNc1ccc2c(c1)OCO2)N/N=C\c1cn(Cc2ccccc2)c2ccccc12,2.82µM*,-24.1%,-1.6%,-33.0%,-9.3%,i
Cc1ccc(S(=O)(=O)N(CC(=O)Nc2c(C)cccc2C)c2cccc(Cl)c2)cc1,u,4.2%,x,3.0%,1.4%,-0.5%
COc1ccccc1C(=O)COC(=O)C1(C)CC1(Cl)Cl (stereo not given),10µM*,10.4%,0.9%,26.3%,-2.4%,-6.8%
CCC1=NN(C(=O)c2ccc(Br)cc2)C(O)(c2ccccc2)C1 (stereo not given),0.562µM*,u,-3.3%,-4.7%,-4.7%,-32.1%
CCOCCCN1CC(=O)N2[C@@H](Cc3c([nH]c4ccccc34)C2(C)C)C1=O,-23.7%,8.1%,-0.5%,7.0%,-2.1%,i
Cc1cc(C)nc(-n2nc(C)cc2NC(=O)c2cccc(S(=O)(=O)N(C)C)c2)n1,0.0%,-8.8%,-3.6%,-6.3%,-4.3%,i
CN(c1ccccc1)S(=O)(=O)c1cccc(NC(=O)CSc2nncn2C)c1,1.1%,-0.1%,-1.1%,-33.8%,-3.7%,-0.9%
O=C1N=C(N2CCCC2)CN1c1ccccc1,4.9%,-3.6%,2.9%,-16.6%,-2.3%,-19.9%
CCN(CC)CCNC(=O)CCc1c(C)nc2c(c(C)nn2-c2ccc(C)c(C)c2)c1C,3.98µM*,u,-0.4%,2.3%,2.4%,i
CC[C@@H](C)C(N)C(=O)O (stereo not given in full),x,x,-0.1%,x,42.7%,x
O=C1[C@H]2[C@@H](c3ccc(C(F)(F)F)cc3)N[C@]3(CCCN(Cc4ccccc4)C3=O)[C@H]2C(=O)N1Cc1ccccc1,11.2µM*,-0.4%,-5.6%,x,x,-30.2%
O=C(c1nc2n(n1)C(c1ccc(Cl)cc1)C=C(c1ccccc1)N2)N1CCOCC1 (stereo not given),-27.5%,i,5.0%,-7.4%,22.4µM*,-7.4%
COc1cc(CNC(=O)c2ccc3nc(Cc4ccccc4)oc3c2)cc(OC)c1OC,-3.1%,-1.3%,x,-19.0%,3.4%,-91.9%
CC(=O)Oc1c2occc2cc2ccc(=O)oc12,13.9%,4.8%,-5.5%,-32.2%,-25.5%,-19.2%[57.5 µM]
C[C@H](CO)N1C[C@H](C)[C@@H](CN(C)C(=O)NC2CCCCC2)Oc2ccc(NS(C)(=O)=O)cc2C1=O,2.8%,u,-5.0%,-6.1%,-0.3%,0.0%
O=C1ON=C(c2ccccc2)/C1=C/c1ccc(O)cc1,29.6%,-25.2%,-0.5%,u,-29.4%,-95.9%
COc1ccc(-c2oc(NC(=O)CSc3ncn[nH]3)c(C#N)c2-c2ccc(OC)cc2)cc1,-13.5%,-19.7%,-3.2%,-47.4%,-10.3%,-0.5%[57.5 µM]
COc1cc(/C=C(/C#N)c2nc3ccccc3[nH]2)ccc1OCC(=O)Nc1ccccc1C,3.5%,-4.1%,16.3%,-14.2%,25.5%,i
O=C1c2ccsc2SCCN1Cc1c(Cl)cccc1Cl,2.51µM*,-11.4%,-24.2%,153.3%,-12.6%,i
Cc1ccccc1-c1cc2nc(OCC3CCCO3)n(C)c(=O)c2s1 (stereo not given),-18.2%,4.1%,11.6%,x,x,-5.9%
SMILES,GLP-1R inv ag,HEK293 tox,GLP1R ag,RGS4 inhibitor,KAT2A inh,PTHR1 agonist
COc1ccc(NC(=O)N(C)C[C@H]2Oc3ccc(NC(=O)NC4CCCCC4)cc3C(=O)N([C@H](C)CO)C[C@@H]2C)cc1,19.3%,0.0%,-2.0%,19.1%,-6.1%,-19.7%
Cc1ccc(NC(=O)c2cc3c(=O)[nH]c4ccccc4c3n2C)cc1F,9.6%,-1.6%,13.9%,11.2%,0.5%,i
COc1ccc(CNCCNC(=O)c2cccs2)c(OC)c1OC,11.4%,1.4%,4.5%,-9.6%,-3.3%,i
COc1ccc(NC(=O)c2cnn(-c3ccccc3)c2C)cc1,7.94µM*,-17.0%,2.5%,21.3%,-14.4%,-42.0%
COc1ccc(/C=N/NC(=O)Cc2csc(Nc3cccc(C(F)(F)F)c3)n2)cc1C,7.94µM*,u,-1.1%,5.0%,-13.3%,i
C[C@H]1CN([C@@H](C)CO)C(=O)CCCn2nncc2CO[C@@H]1CN(C)S(=O)(=O)c1ccc(-n2cccn2)cc1,4.7%,-2.5%,1.6%,x,x,i
CCC(=O)NC1Cc2ccccc2C(c2ccccc2)C1 (stereo not given),x,x,x,23.8µM*,-1.8%,x
O=C(CCn1cnc2onc(-c3ccc(F)cc3)c2c1=O)Nc1ccc(F)c(Cl)c1,12.6µM*,-10.4%,x,2.5%,5.9%,-21.5%
CS(=O)(=O)N(CC(=O)NCCSCc1ccccc1)c1ccccc1F,-3.0%,2.0%,13.1%,2.7%,-19.0%,-4.3%
CC[C@H](C)[C@H](NC(=O)CNC(=O)[C@H](CCCNC(=N)N)NC(=O)[C@H](CO)NC(=O)[C@H](C)NC(=O)[C@H](Cc1ccc(O)cc1)NC(=O)[C@H](Cc1c[nH]c2ccccc12)NC(=O)[C@H](C)NC(=O)[C@@H]1CCCN1C(=O)[C@H](CC(N)=O)NC(=O)[C@@H](NC(=O)[C@H](CC(=O)O)NC(=O)[C@@H]1CCCN1C(=O)[C@@H](NC(=O)[C@H](CCCNC(=N)N)NC(=O)[C@@H](NC(=O)[C@H](CCC(=O)O)NC(=O)[C@H](CCSC)NC(=O)[C@H](CO)NC(=O)[C@H](Cc1cnc[nH]1)NC(=O)[C@H](CCCNC(=N)N)NC(=O)[C@H](Cc1cnc[nH]1)NC(=O)[C@@H](NC(=O)[C@H](CCCNC(=N)N)NC(=O)[C@@H](N)CO)[C@@H](C)O)[C@@H](C)CC)[C@@H](C)O)[C@@H](C)CC)C(=O)N[C@@H](CCCNC(=N)N)C(=O)N1CCC[C@H]1C(=O)N[C@H](C(=O)NCC(=O)N[C@@H](CCCNC(=N)N)C(=O)N[C@@H](Cc1ccccc1)C(N)=O)C(C)C,x,x,x,x,1.1%,x
COc1cccc(NC(=S)N2CCN(C(c3ccccc3)c3ccccc3)CC2)c1,10µM*,1.7%,-21.4%,-3.9%,-5.6%,i
COc1ccc(/C=C/CN2CCCC(CO)(Cc3cccc(Cl)c3)C2)cc1 (stereo not given),3.16µM*,u,21.5%,-8.0%,0.0%,i
Cc1cc(N2CCN(C)CC2)nc2ccc(NC(=O)c3ccc(Br)o3)cc12,u,u,8.1%,12.6%,-4.3%,-4.7%[57.5 µM]
COc1cccc(CNC(=O)CN(c2cc(C)cc(C)c2)S(=O)(=O)c2c(C)noc2C)c1,10µM*,1.4%,0.5%,-2.0%,-4.8%,i
CSc1ccc(C2c3[nH]c4ccccc4c3CCN2C(=O)CCC2CCCC2)cc1 (stereo not given),2.24µM*,17.8%,x,24.5%,-16.4%,i
Cc1cc(N2CCCCCC2)nc(-c2ccccc2O)n1,u,-1.3%,-4.8%,-5.8%,-9.8%,u

# Screening results as filed in PubChem.
